LmPK inh – qHTS Assay for Inhibitors of Leishmania Mexicana Pyruvate Kinase (LmPK) | Q27686 | purified LmPK, Kinase-Glo ATP luminescence, 1 h | Potency, µM (highest dose often 57.5 µM), without a hit: at the highest dose activity change, negative = inhibition, actives largely listed as inhibitors | 290,000 compounds, 0.37% hits
Target sequence (Q27686 whole entry, looked up): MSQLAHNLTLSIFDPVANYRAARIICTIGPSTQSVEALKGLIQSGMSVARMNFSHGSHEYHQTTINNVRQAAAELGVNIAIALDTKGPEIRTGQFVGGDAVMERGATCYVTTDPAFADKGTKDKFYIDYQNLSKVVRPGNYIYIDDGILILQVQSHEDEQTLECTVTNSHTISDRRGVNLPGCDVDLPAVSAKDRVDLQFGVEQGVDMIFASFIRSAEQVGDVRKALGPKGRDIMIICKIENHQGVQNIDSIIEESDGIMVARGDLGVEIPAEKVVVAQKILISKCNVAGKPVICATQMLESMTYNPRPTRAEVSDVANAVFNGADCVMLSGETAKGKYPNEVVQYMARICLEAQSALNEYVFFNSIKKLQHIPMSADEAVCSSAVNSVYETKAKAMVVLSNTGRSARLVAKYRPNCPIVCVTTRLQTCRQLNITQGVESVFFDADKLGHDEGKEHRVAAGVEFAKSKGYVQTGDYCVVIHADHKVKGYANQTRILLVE
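Kinase-Glo luminescence read after 1 h RT reaction of 0.1 nM LmPK with 0.5 mM PEP and 0.1 mM ADP. Activity scaled between uninhibited and enzyme-free controls.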
Giardia FBPA inh – qHTS Assay for Inhibitors of Fructose-1,6-bisphosphate Aldolase from Giardia Lamblia; A8B2U2; purified Giardia FBPA; Potency, µM (titrated, usually from 59.6 µM), for the others: at the top dose activity, negative = inhibition, hits mostly inhibitors; 290,000 compounds, 0.71% hits; AID 2451, 2010; also: nearly all actives have a fitted effect of over 55% in size
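40 nM FBPA preincubated 10 min at RT with compound (up to 57.5 uM final), then substrate plus GAPDH/TPI/NAD/arsenate coupling and diaphorase/resazurin added. Fluorescence read after 20 min at RT, 525/598 nm.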
TbPYK inhibitor – qHTS of Trypanosoma Brucei Inhibitors. pyruvate kinase (Trypanosoma brucei), Q57TT1. TbPYK enzyme, Kinase-Glo Plus ATP luminescence, 45 min. Potency, µM (top dose mostly 76.8 µM), for the others: at the highest dose activity, negative = inhibition, most hits filed as inhibitors. 410,000 compounds, 0.12% hits. AID 624173, 2012; also: nearly all actives have a fitted effect of over 50% in size
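Screened from lowest to highest concentration, compounds were pinned into TbPYK/substrate mixtures, and ADP (130 uM final) was added. Plates sat at room temperature for 45 min prior to Kinase-Glo Plus detection by luminescence.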
RE007 growth inh – qHTS Assay for Inhibitors of the HIV-1 protein Vpr; S. pombe RE007 Vpr strain, BacTiter-Glo ATP luminescence, 24 h; Potency, µM (series often up to 92.2 µM), inactives show top-dose activity change, negative = less growth, actives largely listed as inhibitors; 360,000 compounds, 0.21% hits; active = well fitted falling curve with a large enough effect; inconclusive = small, poorly fitted or top-dose-only effect; inactive = no such curve, though single readings can be large or run the other way; also: nearly all actives have a fitted effect of over 50% in size
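Fission yeast RE007 carrying one integrated HIV-1 vpr copy, seeded at OD 0.01 in PMG+AL medium with 23 nL pinned compound. Grown 24 h at 30 degrees; viability read by BacTiter-Glo luminescence after 5 min.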
Active calls of the source: *; ? = inconclusive; / = no result shown; [ ] = dose if it differs, or a comment. Shown are actives, neighbours in structure and some others; about 0.95% of the full set was active somewhere. Unless noted, calls follow the shape of the dose curve; as a rule, active = well fitted curve in the direction sought with a large enough effect; inconclusive = small, poorly fitted or top-dose-only effect, or another doubt; inactive = no such curve, though single readings can be large; an effect the other way counts as inactive or inconclusive. % is scaled to controls: 0 for no effect and ±100 for the full control effect; potency is read from the fitted curve at half-maximal effect.

SMILES	LmPK inh	Giardia FBPA inh	TbPYK inhibitor	RE007 growth inh
NC(=O)c1ccc(Oc2cccc3cccnc23)c([N+](=O)[O-])c1	0.1%	-14.3%	-3.2%	5.8%
Cc1ccc(C(=O)c2coc3c2C(=O)C(=O)c2ccccc2-3)cc1	6.4%	2.81µM*	-18.6%	?
COc1cccc(-n2c(Cn3nc(C(F)(F)F)cc3C)n[nH]c2=S)c1	-5.7%	-13.0%	3.98µM*	/
COc1cccc(/C=N/Nc2nc3ccccc3n3cnnc23)c1	3.5%	-20.6%	-1.3%	14.5%
Nc1ccc2nc(-c3cc(Cl)c(N)c(Cl)c3)[nH]c2c1	15.8µM*	-12.4%	-4.4%	1.0%
Cc1ccc(-n2c(CCc3ccccc3)n[nH]c2=S)cc1C	14.1µM*	13.0%	?	9.9%
O=C(O)CSc1nnc2c(n1)[nH]c1ccccc12	28.2µM*	-0.7%	6.4%	35.9%
O=C(CSc1nnc2c(n1)[nH]c1ccccc12)OCc1ccccc1	7.7%	0.3%	-7.8%	19.0%
COc1ccc(-n2c(COc3ccccc3)n[nH]c2=S)cc1	5.1%	?	11.2µM*	16.6%
Cc1cccc(C)c1Nc1nc2ccccc2o1	1.1%	0.4%	-0.3%	14.0%
CN(C(=O)COC(=O)c1ccc(S(=O)(=O)N2CCOCC2)cc1)c1ccccc1	/	/	-0.9%	-2.5%
COc1cccc(/C=N/Nc2nn3cnnc3c3ccccc23)c1	25.1µM*	-2.7%	-8.5%	-0.7%
CCc1ccc(Nc2ccc3nonc3c2[N+](=O)[O-])cc1	/	/	-0.7%	4.8%
CN(C)c1ccc2nc3ccc(=O)cc-3sc2c1	/	/	?	44.7µM*
O=C(Nc1cccn(Cc2ccc(F)cc2)c1=O)NC1CCCCC1	0.8%	-10.3%	-1.9%	-0.2%
c1ccc2c(c1)Cn1c-2nc2ccccc21	14.1µM*	-15.0%	?	?
O=C1c2ccccc2C(=Cc2cccnc2)c2ccccc21	/	/	5.0%	-3.7%
COc1ccc(N2CCN(C(=O)C3CCN(S(=O)(=O)Cc4ccccc4)CC3)CC2)cc1	/	/	-5.7%	/
O=C1CC=C2C3CC4N(CCC45c4ccccc4N1C25)CC3=CCO (stereo unspecified)	/	/	0.7%	3.9%
CCN1CCN(c2oc(/C=C/c3ccc(OC)c(OC)c3)nc2C#N)CC1	/	/	14.7%	/
CC1(C)CCC[C@@](C)([C@H]2CC[C@]3(C)[C@@H]2[C@H](O)CC2[C@@]4(C)CC[C@H](O)C(C)(C)[C@@H]4[C@@H](O)C[C@]23C)O1 (stereo partly specified)	/	3.1%	/	/
FC(F)(F)C(F)(F)C(F)(F)C(F)(F)C(F)(F)F	/	/	-1.4%	/
c1ccc(-n2cnc3cc(NCc4cccs4)ccc32)cc1	-2.0%	-6.7%	-12.8%	-12.1%
N#C/C=C/N1CCN(C(=O)c2ccco2)CC1	/	/	2.1%	13.5%
N/C(=N\N=C\c1ccc(O)cc1)c1nonc1N	?	3.3%	-15.6%	-3.4%
O=C(/C=C/c1ccc(O)cc1)c1ccccc1	12.6µM*	7.7%	?	50.1µM*
Cc1ccc(C(=O)NCc2ccc(Cl)c(Cl)c2)o1	3.2%	0.2%	1.0%	25.1µM*
C(=N\Nc1nc2ccccc2[nH]1)/c1cccs1	14.1µM*	-1.9%	-4.7%	6.6%
O=C(CSc1nnc(-c2ccccc2F)o1)NC1CC1	/	/	-0.1%	1.5%
Cc1cccc(OCCC(=O)NCC(=O)Nc2cccc(C)c2C)c1	1.4%	15.8µM*	3.0%	3.9%

Compound activity from PubChem.
